This note sets out measurements from PubChem BioAssay AID504847 (National Center for Advancing Translational Sciences (NCATS), 2011).

“And” between values parts separate entries of the source, which are not always exact repeats. Equal entries are not always repeated. Hit rate of the full screen: of about 400,000 compounds, about 3,700 (0.93%) were called active. Another 3% or so got no clear call; they are omitted. The call rests on the fitted dose curve; in most records, active means well fitted inhibition curve with a large enough effect; inconclusive means small, poorly fitted or top-dose-only effect, or another doubt; inactive means no such curve, though single readings can be large or run the other way. For the sample, actives were picked, then their nearest neighbours and some compounds at random. The source holds several records for some structures; these can differ, active in one and inactive in another.
On the % scale 0 is the no-effect control and ±100 the full control effect; potency means the concentration at half of the fitted maximal effect.

The test deals with Vitamin D3 receptor (Homo sapiens) (UniProt P11473). The test is described as follows: Inhibitors of the vitamin D receptor (VDR): qHTS. Particulars: VDR-SRC2-3 peptide fluorescence polarization, 2 h; max response, negative = inhibition: hits give low values. From the text: The vitamin D receptor (VDR) is a ligand-activated transcription factor and is partially responsible for the regulation of the endocrine system. This includes the transcriptional regulation of genes involved in the production of the parathyroid hormone (PTH) and the regulation of the blood calcium level. High levels of PHT can cause hypercalcemia in the case of primary and tertiary hyperparathyroidism. The VDR-mediated gene regulation, activated by its ligand 1,25-dihydroxyvitamin D3 (1,25-(OH)2D3), is governed by the recruitment of coactivators. Our hypothesis is that small molecules, with the ability to inhibit the interaction between VDR and certain coactivators, are able to selectively modulate VDR-mediated transcription. Our long term objective is the application these VDR-coactivator inhibitors to study the role of VDR-coactivator binding for specific VDR regulated genes. Ultimately, these molecules can be developed into new treatments for hypercalcemic hyperparathyroidism. No small molecule or non-peptide inhibitors are known for the VDR-coactivator interaction.
Sequence of Vitamin D3 receptor (Homo sapiens) (P11473 whole entry, looked up): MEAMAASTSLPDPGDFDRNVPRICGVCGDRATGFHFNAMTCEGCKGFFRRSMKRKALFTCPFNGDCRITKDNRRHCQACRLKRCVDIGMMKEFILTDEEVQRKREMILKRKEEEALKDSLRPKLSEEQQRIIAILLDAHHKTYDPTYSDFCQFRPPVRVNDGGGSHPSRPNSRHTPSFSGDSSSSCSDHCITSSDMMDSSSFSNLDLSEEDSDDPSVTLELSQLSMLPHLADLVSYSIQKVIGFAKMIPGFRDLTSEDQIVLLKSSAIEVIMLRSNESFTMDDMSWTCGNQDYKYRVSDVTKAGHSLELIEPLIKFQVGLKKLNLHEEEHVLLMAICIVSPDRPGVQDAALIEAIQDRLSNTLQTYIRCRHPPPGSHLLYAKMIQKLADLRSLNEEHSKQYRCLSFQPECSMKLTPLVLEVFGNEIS
In a collaboration between the University of Wisconsin, Milwaukee and the NIH Chemical Genomics Center (NCGC) a HTS-compatible enzymatic assay was developed. The assay uses fluorescence polarization as its read-out to measure the inhibition between VDR and coregulator peptide SRC2-3 exerted by small molecules. This assay was used to screen the NIH Molecular Libraries Small Molecule Repository (MLSMR).
NIH Chemical Genomics Center [NCGC]
NIH Molecular Libraries Probe Centers Network [MLPCN]
Assay Submitter (PI): Alexander Arnold, University of Wilwaukee
Both solutions are kept at 4 deg C and protected from light and dispensed using a Kalypsys dispenser. Then 23nl of compounds and controls are added with Kalypsys pintool. […] Plate is centrifuged at 1000 RPM for 15 seconds to remove any residual bubbles. The plate is then incubate at ambient room temperature for 2 hours.
(qHTS replaces the single test concentration by a dilution series.)
For the compound `N#Cc1c(Cl)c(Cl)c(Cl)c(C#N)c1Cl`, the Potency is 0.794 µM (active). Regarding `C=CCN1CCC23c4c5ccc(O)c4O[C@H]2C(=O)CC[C@@]3(O)C1C5` (stereo partly drawn), the max response, negative = inhibition was -0.103% (inactive) and 4.39% (inactive). As to `C=CCN1C(=O)NC(=O)/C(=C/c2ccc(OCC(=O)Nc3ccc(C)cc3)cc2)C1=O`, the Potency is 70.8 µM (active).

As for `Cc1nnc(NC(=O)c2cccn(Cc3cccc(F)c3)c2=O)s1`, the max response, negative = inhibition is 12.7% (inactive). Still for that read-out and setting: for `Fc1ccc(C(OCCN2CCN(C/C=C\c3ccccc3)CC2)c2ccc(F)cc2)cc1` the value was -15.8% (inactive). For the compound `N#CC(C#N)=Cc1cc(O)c(O)c([N+](=O)[O-])c1`, the Potency is 44.7 µM (active). For the compound `C=CCSSCC=C`, the Potency was 20 µM (active). As for `C[C@@H]1C[C@H]2CC[C@H](O2)[C@H](C)C(=O)O[C@@H](C)C[C@@H]2CC[C@@H](O2)[C@@H](C)C(=O)O[C@H](C)C[C@H]2CC[C@H](O2)[C@H](C)C(=O)O[C@@H](C)C[C@@H]2CC[C@@H](O2)[C@@H](C)C(=O)O1`, the max response, negative = inhibition is 8% (inactive).

`C=CCN1CCC2(C)c3cc(O)ccc3CC1[C@@H]2C` (stereo partly drawn): the max response, negative = inhibition was 1.58% (inactive). With `CO[C@H]1[C@@H](O)[C@@H](C)O[C@H](O[C@H]2[C@H](Oc3cccc4c(O)c5c(=O)oc6ccc(C)c7c(=O)oc(c34)c5c67)O[C@H](C)[C@H](O)[C@@H]2O)[C@@H]1O`, the max response, negative = inhibition is 14.9% (inactive). Turning to `COC(=O)C1=C(c2ccccc2)C[C@@H]2CC[C@H]1N2C(=O)NCc1ccco1`, the max response, negative = inhibition is -7.95% (inactive).

`CCCCCCCCCCCCN=C(N)N`: the max response, negative = inhibition is 6.41% (inactive). Still for that read-out and setting: under `CCN1C[C@]2(C)CC[C@H](O)[C@@]34[C@@H]5CC6[C@@H](OC)C[C@@](O)([C@@H]5[C@@H]6O)[C@H](C[C@@H]23)[C@H]14` stands 0.208% (inactive). Take `CN1CCCC(=C(c2cccs2)c2cccs2)C1`: the max response, negative = inhibition is 3.88% (inactive). For `CC(=O)c1c(O)c(C)c(O)c(Cc2c(O)c3c(c(C(=O)/C=C\c4ccccc4)c2O)OC(C)(C)C=C3)c1O`, the Potency is 35.5 µM (active). With `O=c1[nH]c(O)c(C=Nc2cc(F)cc(F)c2)c(=O)[nH]1`, the max response, negative = inhibition is -6.29% (inactive). `CC(=O)NBr`: the max response, negative = inhibition is -2.36% (inactive). The same measure, in the same setting: under `CC(C)(Cc1c[nH]c2ccc(Cl)cc12)NCCOc1ccccc1OCC1CC1` stands -1.04% (inactive) and 2.67% (inactive). Consider `CCNC[C@H](O)c1cccc(O)c1`, for which the max response, negative = inhibition is -1.81% (inactive). For `CC[N+]1(CCOC(=O)C(O)(c2ccccc2)c2ccccc2)CCCCC1`, the max response, negative = inhibition was 4.12% (inactive). As to `CC(=O)[O][Sn]([c]1ccccc1)([c]1ccccc1)[c]1ccccc1`, the Potency is 2.24 µM (active). As to `c1csc(CN2CC3(CCNCC3)C2)n1`, the max response, negative = inhibition is 2.29% (inactive). For the compound `C[C@@]12CCC3C(CC[C@@H]4CC(O)CC[C@@]34C)C1CCC2O` (stereo partly drawn), the max response, negative = inhibition was -4.26% (inactive). As to `COC([CH2][Hg])CNC(=O)c1ccccc1OCC(=O)O` (stereo not drawn), the Potency was 5.62 µM (active). Consider `O=C1NC(=O)N(c2ccccc2)C(=O)/C1=C/c1ccc([N+](=O)[O-])s1`, for which the Potency was 50.1 µM (active). Consider `Cc1cccc([C@H](C)c2cnc[nH]2)c1C`, for which the max response, negative = inhibition is 7.28% (inactive). Still for that read-out and setting: for `CCN1C[C@@]2(COC)CC[C@H](OC)[C@]34[C@@H]1[C@]1(OCO[C@@]15C[C@@H](OC)C1C[C@H]3[C@H]5[C@@H]1OC)[C@H](O)[C@@H]24` the value was 1.56% (inactive); for `COc1ccc2c3c1OC1CC(O)C=C[C@@]31CCN(C)C2` (stereo partly drawn), -3.65% (inactive); for `CN(C)C[C@H]1CCCC[C@]1(O)c1cccc(O)c1`, 1.62% (inactive). With `COC1=C[C@]23CCCN2CCc2cc4c(cc2[C@@H]3[C@@H]1O)OCO4`, the max response, negative = inhibition was -4.23% (inactive). Same read-out and setting: under `CN1C2CC3CC1C(O3)C2O` (stereo not drawn) stands -5.48% (inactive). `CNC(C)[C@@H](O)c1ccccc1` (stereo partly drawn): the max response, negative = inhibition is 2.28% (inactive). As to `CCCCC/C=C\C/C=C\C/C=C\C=C\[C@H](CCCC(=O)O)OO`, the max response, negative = inhibition is 7.28% (inactive) and 4.32% (inactive). In the case of `CCCCC/C=C\C/C=C\C/C=C\CCCCCCC(=O)NCCO`, the max response, negative = inhibition was -6.07% (inactive) and 11.4% (inactive) and 0.788% (inactive). Same read-out and setting: under `C[C@]12O[C@H](C[C@@]1(O)C(=O)O)n1c3ccccc3c3c4c(c5c6ccccc6n2c5c31)CNC4=O` stands 0.321% (inactive). Turning to `CCCCC/C=C\C/C=C\C/C=C\C/C=C\CCCCCC(=O)NCCO`, the Potency was 35.5 µM (active); the max response, negative = inhibition was 17.7% (inactive) and -2.94% (inactive) and 0.308% (inactive).

In the case of `CC(=O)OC1C2(CC3N4C(=O)C5(CO)SSC4(CC31O)C(=O)N5C)OC(C)C(C)(C)C2=O` (stereo not drawn), the Potency is 39.8 µM (active).

On to `Cc1ccc(NC(=O)N(Cc2ccc3c(c2)OCO3)C2CCN(Cc3ccccc3)CC2)cc1F`, for which the max response, negative = inhibition was 4.08% (inactive).

Consider `Cc1ncsc1CCCl`, for which the max response, negative = inhibition was -5.72% (inactive) and -13.2% (inactive) and 18.1% (inactive). For `CC(=O)c1c(O)c(C)c(O)c(Cc2c(O)c3c(c(C(=O)/C=C/c4ccccc4)c2O)OC(C)(C)C=C3)c1O`, the Potency was 14.1 µM (active) and 8.91 µM (active) and 39.8 µM (active).

On to `CC[C@@H]1CN2CC[C@@H]1C[C@H]2[C@H](O)c1ccnc2ccc(OC)cc12`, for which the max response, negative = inhibition is 3.71% (inactive).

Take `CC(C)(O)c1[se]c2ccccc2c1I`: the max response, negative = inhibition was -15.8% (inactive).

In the case of `c1csc(CN2CCCC3(CCNCC3)C2)n1`, the max response, negative = inhibition was -8.79% (inactive). As for `CCC(C)C(=O)O[C@@H]1C[C@@]2(C)C(c3ccoc3)OC(=O)CC23OC2(C)O[C@@]14[C@@]1(C)C(CC(=O)OC)C5(C)CC1(O)C(O)(C5OC(=O)C1(C)OC1C)C(OC(C)=O)[C@@]34O2` (stereo partly drawn), the max response, negative = inhibition is -0.0436% (inactive). With `N[C@H](Cc1o[nH]c(=O)c1Cl)C(=O)O`, the max response, negative = inhibition is 3.74% (inactive). For the compound `NC[C@H](O)c1ccc(O)cc1`, the max response, negative = inhibition is 6.55% (inactive).

`CO[C@@H]1C[C@@H](C[C@H]2CC[C@H](C)[C@@H]([C@@H](C)C(=O)O)O2)O[C@]2(O[C@](C)([C@H]3CC[C@@](C)(C4OC([C@H]5O[C@@](O)(CO)[C@H](C)C[C@@H]5C)C[C@@H]4C)O3)C[C@H]2C)[C@@H]1C` (stereo partly drawn): the max response, negative = inhibition was 10.2% (inactive).
